Measurements reported in PubChem BioAssay (NCATS).
Records with an inconclusive call do not appear. Calls of active or inactive are those of the source. Calls come from the whole dose curve; as a rule, active = well fitted cell-killing curve with a large enough effect; inconclusive = small, poorly fitted or top-dose-only effect, or effect the other way; inactive = flat fitted curve, though single readings scatter.

Each compound was assayed on Tov112D (assay: Primary qHTS to identify gynecologic anti-cancer compounds using libraries of approved drugs and bioactive compounds (AID 1345084; note: nearly all actives have a fitted effect of over 55% in size)). Conditions: Gynecologic cancer cell panel viability, ATPlite luminescence, 48 h; series mostly up to 57.5 µM; activity change, negative = cytotoxicity: at the top concentration.
Method in brief: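 Cells, 1,000 per well, were allowed to settle for 16 h at 37 C before compound addition. Five concentrations were tested for 48 h, and viability was read by ATPlite luminescence after 15 min at room temperature.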
% is set by controls: 0 for no effect and ±100 for the full control effect; potency is the fitted concentration of half-maximal effect.

Q: With CCN1C[C@]2(COC)[C@H](O)C[C@H](OC)[C@]34[C@@H]5C[C@]6(O)[C@H](OC(=O)c7ccccc7)[C@@H]5[C@@](O)([C@H]([C@H](OC)[C@H]23)[C@@H]14)[C@@H](O)[C@@H]6OC as the compound, how does the “activity change, negative = cytotoxicity” value read?
A: 5.25% [at 38.5 µM] (inactive)

Q: How did the “activity change, negative = cytotoxicity” value turn out when CC(=O)O[C@H]1C[C@@H](OC(C)=O)C(C)(C)C2C[C@@H](O)[C@]3(C)C(CC[C@@]4(C)[C@H](C5=CC(=O)OC5O)C[C@H]5O[C@]543)[C@]21C (some centres not stated) was run?
A: -0.997% [at 25.3 µM] (inactive)

Q: For COC1C(O)C(C)OC(OC2C(CO)O[C@@H](O[C@@H]3CC4CCC5C(CC[C@]6(C)[C@@H](C7=CC(=O)OC7)CC[C@]56O)[C@@]4(C)[C@H](O)C3)C(O)C2O)C1O (some centres not stated), which Potency is on record?
A: 501 nM (active)

Q: How did the Potency turn out when COC1CC(O[C@H]2CC[C@]3(C=O)C4CC[C@]5(C)[C@@H](C6=CC(=O)OC6)CC[C@]5(O)[C@@H]4CC[C@]3(O)C2)OC(C)C1O[C@@H]1O[C@H](CO)[C@@H](O)[C@H](O)[C@H]1O (some centres not stated) was run?
A: 100 nM (active)

Q: With C[C@H]1C(=O)O[C@H]2[C@H](O)[C@]34C5OC(=O)[C@]3(O[C@@H]3OC(=O)[C@H](O)C34[C@H](C(C)(C)C)[C@H]5O)C12O (some centres not stated) as the compound, how does the “activity change, negative = cytotoxicity” value read?
A: 4.43% [at 25.3 µM] (inactive)

Q: CC(CCc1ccc(O)cc1)O[C@@H]1O[C@H](CO[C@H]2OC[C@](O)(CO)[C@H]2O)[C@@H](O)[C@H](O)[C@H]1O (some centres not stated) was tested. Which “activity change, negative = cytotoxicity” value did it give?
A: 2.77% [at 25.3 µM] (inactive)

Q: C[C@@](O)(COc1ccc(C#N)cc1)C(=O)Nc1ccc(C#N)c(C(F)(F)F)c1 was tested. Which “activity change, negative = cytotoxicity” value did it give?
A: 5.47% (inactive)
